According to PubChem BioAssay (EPA / NIEHS):
The source made the active and inactive calls. The calls were made as follows: active = hit-call score of the fitted dose curve at least 0.9, where 1 is the maximum; inactive = score below 0.9.

What follows are compounds tested on Macrophage colony-stimulating factor (MCSF), CSF1 (gene 1435) (assay: BSK_IMphg_MCSF: BioMAP Diversity Plus: IMphg Assay for Macrophage colony-stimulating factor (MCSF) Biomarker Activity (AID 2284293)). Settings: primary human endothelial cells with macrophages.
Procedure: BSK_IMphg is a cell-based, multiplexed-readout assay that uses venular endothelial cells and macrophages, a human vascular primary cell, with measurements taken at 24 hours after chemical dosing in a microplate: 96-well plate.BSK_IMphg_MCSF is an assay component measured in the BSK_IMphg assay. It measures M-CSF antibody related to regulation of gene expression using ELISA technology.Data from the assay component BSK_IMphg_MCSF was analyzed at the endpoint, BSK_IMphg_MCSF, in the positive analysis fitting direction relative to DMSO as the negative control and baseline of activity. Using a type of binding reporter, gain or loss-of-signal activity can be used to understand protein changes. To generalize the intended target to other relatable targets, this assay endpoint is annotated to the 'cytokine' intended target family, where the subfamily is 'colony stimulating factor'.
The levels of cell surface (or secreted, indicated by the prefix "s") biomarker endpoints were measured by ELISA. Overt cytotoxicity to cells in confluent adherent cultures (all systems other than the BT system) was assessed by measuring total protein levels using sulforhodamine B (SRB) staining in parallel cultures at the time of biomarker measurements, indicated as SRB endpoints. For proliferation assays for adherent cell types, individual cell types are cultured at sub-confluence and relative cell numbers quantified by SRB staining at time points optimized for each system (48 h: 3C and CASM3C systems; 72 h: BT and HDF3CGF systems; 96 h: SAg system). SRB was performed by staining cells with 0.1% SRB after fixation with 10% TCA and reading wells at 560 nm.Viability and proliferation of PBMC (T cells) was quantified by Alamar Blue reduction for the SAg and BT systems. For PBMC viability (referred to as PBMC Cytotoxicity within the assay endpoint names), cells were plated (75,000/well in a 96-well plate) and then chemical samples added for 1 h before addition of activators, SEB and TSST-1 (20 ng/mL final concentration each). Cells were incubated for 90 h. Then, Alamar Blue (20 uL/well) (Invitrogen, Cat DAL1100) was added for 6 h, and the plates were read with a fluorescence microplate reader at 546/580 nm (excitation/emission). For PBMC proliferation, cells were plated and activated as above but incubated for only 16 h prior to addition of Alamar Blue. Plates were read after 6 h.

| Structure (SMILES) | outcome |
| --- | --- |
| FC(F)(F)COC(OCC(F)(F)F)OCC(F)(F)F | inactive |
| NCC(F)(F)C(F)(F)C(F)(F)C(F)(F)F | inactive |
| FC(F)C(F)(F)COCC1CO1 (stereo not given) | inactive |
| FC(F)=C(F)C(F)(F)C(F)(F)C(F)(F)C(F)(F)C(F)(F)C(F)(F)F | inactive |
| C[Si](C)(C)C(F)(F)C(F)(F)C(F)(F)F | inactive |
| FC(F)(F)C(F)(F)C(F)(F)C(F)(F)C(F)(F)C(F)(F)I | inactive |
| OCCC(F)(F)C(F)(F)C(F)(F)C(F)(F)F | inactive |
| O=C(Cl)C(F)(F)C(F)(F)C(F)(F)C(=O)Cl | inactive |
| OC(O)(C(F)C(O)(O)C(F)(F)F)C(F)(F)F | inactive |
| O=S(=O)(O)CCC(F)(F)C(F)(F)C(F)(F)C(F)(F)C(F)(F)C(F)(F)F | inactive |
